Measured values as given in the OligoGym collection.

biological target: TPPP3; test: pooled miR-30 sensor sort-seq; sequence = guide strand; conditions: shRNA
Note: reference of the scale not given here.

Sequence | sensor-assay potency score (higher = more potent)
TTTAGTGACGCCCACATTGGCT | -0.692
ACTGTCGTCCAGGATGTCCTGC | -0.739
TTGCAGTCCTTGCACAGCTTGG | -0.971

biological target: TPRX1; test: as above; conditions: shRNA

Sequence | sensor-assay potency score (higher = more potent)
TGAACCACACCTGCAGCTGTTG | -0.826
TTGCCCATAGAGTCATCCCCTT | -0.764
TTTCATTCACAGAGCCACCCTC | -0.302
TTGAACCACACCTGCAGCTGTT | -0.741
TAGAGTCATCCCCTTCTTGGTA | -0.907
TCGGGCTTGGGATCTGAGCTGG | -0.605
TTCTTGGTACTGAGAGGTCATG | -1.73
TAGGGGTAGGAGCAGCTCTGTG | -1.84
TTCATTCACAGAGCCACCCTCC | -0.83
TGGTGGAGGCTGCAGATCGTGG | -1.98
TGAAGTGAGGGAATAACTGGGT | 0.243
TTGGAGCTGGGACTGAGCCTGA | -0.894

biological target: TRAFD1; test: as above; conditions: shRNA

Sequence | sensor-assay potency score (higher = more potent)
TAACTGGTTACTTGCAGCCTGT | -0.902
TTTGCCTTTGCAGTTCTGCTGC | 0.136
TTCCTGCTTAGTATCATCCAGG | -0.814
TTGCAGTTGTCACACAGTCGAG | -1.47
TTCTTCAAACAGATTATTCTGA | 0.585
TGCAGTTGTCACACAGTCGAGT | -0.879
TTCTATTGTGGAAAACATCTGA | 0.311
TTTATGTCACTGAGAGACCTGG | -0.674
TTATTCTGAATTGAAACCTGGG | 0.55
TTGGTTGGTAGTTCTATTGTGG | -0.193
TTGCACTCTCTTCACCACCCTC | -0.942

biological target: TRAPPC2L; test: as above; conditions: shRNA

Sequence | sensor-assay potency score (higher = more potent)
TTCAGCTCGTTCTCCGTAGGGG | 0.103
TTGGAGTTGGTGACGTAGCCGT | -0.459
TAGTTGAGAGAACATGCACAGC | -1.15
TGTGTAGGAGTTGTGTAGCTTC | 0.492
TTGTGTAGCTTCCGGAACATGC | -0.801
TATACCTTGTAGTCCTCCGTGG | 0.16
TACCTTGTAGTCCTCCGTGGGG | -0.92
TTTCGTTGTCTCGAAGGGCTGT | 0.949
TTCGTTGTCTCGAAGGGCTGTG | 0.76
TTGCACATCACGTCTGTGTAGG | 0.239
TGTAGCTTCCGGAACATGCTGC | 0.0954
TTGAGAGAACATGCACAGCTGC | -0.482
